Relative cell viability data for 39 molecules are collected here from the supplement of paper PMC9492666.
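Further: breast cancer cell viability read out with the CCK-8 kit after co-treatment of each compound with the ferroptosis inducer RSL3.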

The test system of this test is HCC1937. As to the kind of experiment: relative cell viability, compound + RSL3, vs DMSO (fraction of DMSO control); higher = less growth inhibition. To be noted: 72 h.
In the case of `C[C@H](CCCC(C)(C)O)[C@H]1CC[C@H]2[C@@H]3CC=C4C[C@@H](O)CC[C@]4(C)[C@H]3CC[C@]12C` [25-Hydroxycholesterol] + COC(=O)c1ccc([C@H]2c3[nH]c4ccccc4c3C[C@H](C(=O)OC)N2C(=O)CCl)cc1 [RSL3], the relative cell viability amounted to 0.572.

As for `CN1c2ccccc2C(=O)Nc2cnc(Nc3ccc(N4CCC(O)CC4)cc3)nc21` + COC(=O)c1ccc([C@H]2c3[nH]c4ccccc4c3C[C@H](C(=O)OC)N2C(=O)CCl)cc1 [RSL3], the relative cell viability is 0.206.

On to `NC(=O)c1cnccn1` [Pyrazinamide] + COC(=O)c1ccc([C@H]2c3[nH]c4ccccc4c3C[C@H](C(=O)OC)N2C(=O)CCl)cc1 [RSL3], for which the relative cell viability turned out to be 0.607.

For `Nc1ncnc2c1ncn2C1OC(COP(=O)(O)O)C(O)C1O` (centres undefined) [Adenosine 5'-monophosphate monohydrate] + COC(=O)c1ccc([C@H]2c3[nH]c4ccccc4c3C[C@H](C(=O)OC)N2C(=O)CCl)cc1 [RSL3], the relative cell viability turned out to be 0.932.

As for `COc1cc(N2CCN(C)CC2)ccc1Nc1ncc2c(n1)N(C1CCC1)C(=O)N(c1c(C)cccc1C)C2` + COC(=O)c1ccc([C@H]2c3[nH]c4ccccc4c3C[C@H](C(=O)OC)N2C(=O)CCl)cc1 [RSL3], the relative cell viability turned out to be 0.334.

For the molecule `CC(C)(Oc1ccc(C(=O)c2ccc(Cl)cc2)cc1)C(=O)O` [Choline Fenofibrate] + COC(=O)c1ccc([C@H]2c3[nH]c4ccccc4c3C[C@H](C(=O)OC)N2C(=O)CCl)cc1 [RSL3], the relative cell viability was 0.469.

Take `O=C(O)CCn1c2c(c3ccccc31)C[C@H](NS(=O)(=O)c1ccc(F)cc1)CC2` [Ramatroban] + COC(=O)c1ccc([C@H]2c3[nH]c4ccccc4c3C[C@H](C(=O)OC)N2C(=O)CCl)cc1 [RSL3]: the relative cell viability stood at 0.41.

As to `Cc1c(C(=O)NN2CCCCC2)nn(-c2ccc(Cl)cc2Cl)c1-c1ccc(Cl)cc1` [Rimonabant] + COC(=O)c1ccc([C@H]2c3[nH]c4ccccc4c3C[C@H](C(=O)OC)N2C(=O)CCl)cc1 [RSL3], the relative cell viability is 0.649.

With `C[C@H](CCOc1cccc(CC(=O)O)c1)N(Cc1cccc(C(F)(F)F)c1Cl)CC(c1ccccc1)c1ccccc1` [RGX-104 free Acid] + COC(=O)c1ccc([C@H]2c3[nH]c4ccccc4c3C[C@H](C(=O)OC)N2C(=O)CCl)cc1 [RSL3], the relative cell viability was determined as 0.333.

For the molecule `N[C@@H](Cc1c[nH]cn1)C(=O)O` [histidine] + COC(=O)c1ccc([C@H]2c3[nH]c4ccccc4c3C[C@H](C(=O)OC)N2C(=O)CCl)cc1 [RSL3], the relative cell viability was determined as 0.622.

On to `N=C(N)NCCC(=O)O` [3-Guanidinopropionic Acid] + COC(=O)c1ccc([C@H]2c3[nH]c4ccccc4c3C[C@H](C(=O)OC)N2C(=O)CCl)cc1 [RSL3], for which the relative cell viability turned out to be 0.509.

For the molecule `COc1cccc(CNc2ccc(S(=O)(=O)Nc3nc4ccccc4s3)cc2)c1O` + COC(=O)c1ccc([C@H]2c3[nH]c4ccccc4c3C[C@H](C(=O)OC)N2C(=O)CCl)cc1 [RSL3], the relative cell viability amounted to 0.583.

Regarding `CCOC(=O)c1c(NC(=O)CN2CCN(C(=O)c3ccco3)CC2)sc2c1CCC2` + COC(=O)c1ccc([C@H]2c3[nH]c4ccccc4c3C[C@H](C(=O)OC)N2C(=O)CCl)cc1 [RSL3], the relative cell viability was 0.384.

For the molecule `CC(C)(O)c1ccccc1CC[C@@H](SCC1(CC(=O)O)CC1)c1cccc(/C=C/c2ccc3ccc(Cl)cc3n2)c1` [Montelukast] + COC(=O)c1ccc([C@H]2c3[nH]c4ccccc4c3C[C@H](C(=O)OC)N2C(=O)CCl)cc1 [RSL3], the relative cell viability is 0.589.

As to `CC(C)(O)[C@@H]1Cc2cc3ccc(=O)oc3cc2O1` [marmesin] + COC(=O)c1ccc([C@H]2c3[nH]c4ccccc4c3C[C@H](C(=O)OC)N2C(=O)CCl)cc1 [RSL3], the relative cell viability amounted to 0.412.

Consider `Cc1ccc(CN(CC(O)COc2cccc3[nH]ccc23)C(C)(C)C)cc1` (centres undefined) + COC(=O)c1ccc([C@H]2c3[nH]c4ccccc4c3C[C@H](C(=O)OC)N2C(=O)CCl)cc1 [RSL3], for which the relative cell viability was determined as 0.357.

Turning to `Fc1ccc(-c2c3cccc(C(F)(F)F)c3nn2Cc2ccc(F)cc2Cl)cc1` + COC(=O)c1ccc([C@H]2c3[nH]c4ccccc4c3C[C@H](C(=O)OC)N2C(=O)CCl)cc1 [RSL3], the relative cell viability amounted to 0.756.

For the molecule `CCN(CC)CCN(Cc1ccc(-c2ccc(C(F)(F)F)cc2)cc1)C(=O)Cn1c(SCc2ccc(F)cc2)nc(=O)c2c1CCC2` [Darapladib] + COC(=O)c1ccc([C@H]2c3[nH]c4ccccc4c3C[C@H](C(=O)OC)N2C(=O)CCl)cc1 [RSL3], the relative cell viability was 0.0907.

As to `O=C(ON1C(=O)CCC1=O)N1CCN(C(c2ccc(Cl)cc2)c2ccc(Cl)cc2)CC1` [Cravatt Reagent] + COC(=O)c1ccc([C@H]2c3[nH]c4ccccc4c3C[C@H](C(=O)OC)N2C(=O)CCl)cc1 [RSL3], the relative cell viability turned out to be 0.55.

With `C[C@@H]1O[C@@H](O[C@H]2[C@H](Oc3cc(O)c4c(c3)O[C@H](c3ccc(O)cc3)CC4=O)O[C@H](CO)[C@@H](O)[C@@H]2O)[C@H](O)[C@H](O)[C@H]1O` [Naringin] + COC(=O)c1ccc([C@H]2c3[nH]c4ccccc4c3C[C@H](C(=O)OC)N2C(=O)CCl)cc1 [RSL3], the relative cell viability is 0.949.

For `Cc1cc(C)c(S(=O)(=O)N(CCc2cccc(Br)c2)Cc2ccc(-c3cccc(S(C)(=O)=O)c3)cc2)c(C)c1` + COC(=O)c1ccc([C@H]2c3[nH]c4ccccc4c3C[C@H](C(=O)OC)N2C(=O)CCl)cc1 [RSL3], the relative cell viability was determined as 0.636.

Take `O=C(c1ccc(NS(=O)(=O)c2cccc3cccnc23)cc1)N1CCN(CC2CC2)CC1` [Mitapivat] + COC(=O)c1ccc([C@H]2c3[nH]c4ccccc4c3C[C@H](C(=O)OC)N2C(=O)CCl)cc1 [RSL3]: the relative cell viability was 0.558.

For the molecule `CCC(=O)Nc1cccc(Oc2nc(Nc3ccc(N4CCN(C)CC4)cc3OC)ncc2Cl)c1` + COC(=O)c1ccc([C@H]2c3[nH]c4ccccc4c3C[C@H](C(=O)OC)N2C(=O)CCl)cc1 [RSL3], the relative cell viability worked out at 0.121.

Take `COC(=O)c1sccc1S(=O)(=O)Nc1ccc(Nc2ccccc2)cc1OC` + COC(=O)c1ccc([C@H]2c3[nH]c4ccccc4c3C[C@H](C(=O)OC)N2C(=O)CCl)cc1 [RSL3]: the relative cell viability came to 0.347.

In the case of `CN1CCN(C(=O)C2C(C(=O)O)[C@H]3CC[C@@H]2O3)CC1` (some centres undefined) + COC(=O)c1ccc([C@H]2c3[nH]c4ccccc4c3C[C@H](C(=O)OC)N2C(=O)CCl)cc1 [RSL3], the relative cell viability was determined as 0.313.

For the molecule `CCNC1(C(N)=O)CCN(c2ncnc3c2nc(-c2ccccc2Cl)n3-c2ccc(Cl)cc2)CC1` [Otenabant] + COC(=O)c1ccc([C@H]2c3[nH]c4ccccc4c3C[C@H](C(=O)OC)N2C(=O)CCl)cc1 [RSL3], the relative cell viability was 0.659.

As to `CC1=C[C@]2(O)O[C@@]3(CC2=C(C)C)[C@@H](C)CC[C@@H]13` [Curcumenol] + COC(=O)c1ccc([C@H]2c3[nH]c4ccccc4c3C[C@H](C(=O)OC)N2C(=O)CCl)cc1 [RSL3], the relative cell viability was determined as 0.369.

As for `C[C@H](CCC(=O)O)[C@H]1CC[C@H]2[C@@H]3C[C@H](O)[C@@H]4C[C@H](O)CC[C@]4(C)[C@H]3CC[C@]12C` [Hyodeoxycholic acid] + COC(=O)c1ccc([C@H]2c3[nH]c4ccccc4c3C[C@H](C(=O)OC)N2C(=O)CCl)cc1 [RSL3], the relative cell viability came to 0.829.

For `Cc1nc(-c2nc(-c3ccc(OC(F)(F)F)cc3)no2)nn1Cc1cccc(N2CCC(S(C)(=O)=O)CC2)c1` + COC(=O)c1ccc([C@H]2c3[nH]c4ccccc4c3C[C@H](C(=O)OC)N2C(=O)CCl)cc1 [RSL3], the relative cell viability was 0.417.

For the molecule `O=C1c2cc(CO)cc(O)c2C(=O)c2c(O[C@@H]3O[C@H](CO)[C@@H](O)[C@H](O)[C@H]3O)cccc21` [Aloe-emodin-8-O-beta-D-glucopyranoside] + COC(=O)c1ccc([C@H]2c3[nH]c4ccccc4c3C[C@H](C(=O)OC)N2C(=O)CCl)cc1 [RSL3], the relative cell viability was found to be 0.368.

As to `O=C(NN1CCCCC1)c1nn(-c2ccc(Cl)cc2Cl)c(-c2ccc(C#Cc3ccc(C(F)(F)F)cc3)s2)c1CNS(=O)(=O)N1CCCC1` + COC(=O)c1ccc([C@H]2c3[nH]c4ccccc4c3C[C@H](C(=O)OC)N2C(=O)CCl)cc1 [RSL3], the relative cell viability was 0.75.

As to `COc1ccc(-c2coc3cc(OC)ccc3c2=O)cc1` [4',7-Dimethoxyisoflavone] + COC(=O)c1ccc([C@H]2c3[nH]c4ccccc4c3C[C@H](C(=O)OC)N2C(=O)CCl)cc1 [RSL3], the relative cell viability stood at 0.251.

With `Cc1coc2c1C(=O)C(=O)c1c-2ccc2c(C)cccc12` [Tanshinone I] + COC(=O)c1ccc([C@H]2c3[nH]c4ccccc4c3C[C@H](C(=O)OC)N2C(=O)CCl)cc1 [RSL3], the relative cell viability was determined as 0.218.

As for `COc1ccc(/C=C/c2cc(O)cc(O[C@@H]3O[C@H](CO)[C@@H](O)[C@H](O)[C@H]3O)c2)cc1` [Deoxyrhapontin] + COC(=O)c1ccc([C@H]2c3[nH]c4ccccc4c3C[C@H](C(=O)OC)N2C(=O)CCl)cc1 [RSL3], the relative cell viability was 0.532.

As to `CC(C)(C)N1C(=O)C(Nc2ccc(N3CCCCC3)cc2)=C(c2ccccc2)S1(=O)=O` + COC(=O)c1ccc([C@H]2c3[nH]c4ccccc4c3C[C@H](C(=O)OC)N2C(=O)CCl)cc1 [RSL3], the relative cell viability stood at 0.686.

In the case of `CC(C)(C)c1ccc(-c2nc3ccccc3[nH]2)cc1` + COC(=O)c1ccc([C@H]2c3[nH]c4ccccc4c3C[C@H](C(=O)OC)N2C(=O)CCl)cc1 [RSL3], the relative cell viability is 0.529.

As to `O=C(O)c1cccc(N=Nc2c(O)[nH]c3ccc(S(=O)(=O)NCc4ccc(F)cc4)cc23)c1` + COC(=O)c1ccc([C@H]2c3[nH]c4ccccc4c3C[C@H](C(=O)OC)N2C(=O)CCl)cc1 [RSL3], the relative cell viability was determined as 0.516.

As to `Cc1nc(Nc2cnn(C3CCNCC3)c2)nc2c1N(C)C(=O)c1cc3ccccc3cc1N2C` + COC(=O)c1ccc([C@H]2c3[nH]c4ccccc4c3C[C@H](C(=O)OC)N2C(=O)CCl)cc1 [RSL3], the relative cell viability is 0.31.

For `C=CCc1ccc(O)c(-c2cc(CC=C)ccc2O)c1` [Magnolol] + COC(=O)c1ccc([C@H]2c3[nH]c4ccccc4c3C[C@H](C(=O)OC)N2C(=O)CCl)cc1 [RSL3], the relative cell viability came to 0.789.
